Where “and” joins values, the source holds several entries; their conditions need not be identical. Equal entries are not always repeated. About 83,000 compounds went through this panel and 20% of them were active in at least one assay; those are over-represented in the sample as a whole.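 Growth was measured after 48 h exposure to one concentration of compound in 96-well plates. Values under 10 count as active.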 Calls of active or inactive are those of the source.
Assays:
Assay in all cases: NCI-60 one-dose screen, 48 h (100 = growth as untreated, 0 = no growth, -100 = all killed)
Details in all cases: 10 µM unless noted
[1] = test system: NCI-H23 lung
[2] = test system: NCI-H226 lung
[3] = test system: NCI-H322M lung
[4] = test system: HOP-62 NSCLC
[5] = test system: NCI-H460 lung
[6] = test system: HOP-92 NSCLC
[7] = test system: NCI-H522 lung
[8] = test system: A549/ATCC NSCLC
[9] = test system: 786-0 renal
[10] = test system: COLO 205 colon
[11] = test system: DU-145 prostate
[12] = test system: K-562 leukemia
[13] = test system: MALME-3M melanoma
[14] = test system: MDA-MB-231 breast
[15] = test system: RXF 393 renal
[16] = test system: SF-268 CNS
[17] = test system: SF-295 CNS
[18] = test system: SF-539 CNS
[19] = test system: UACC-257 melanoma
[20] = test system: M14 melanoma

Measured: growth

Oc1ccc(O)c(-c2ccccc2)c1
active: [7] -68.3%
inactive: [1] 63.1% | [2] 54.9% | [3] 42.9% | [4] 46.6% | [5] 19.7% | [6] 85.8% | [8] 66.1% | [9] 65.6% | [10] 85.9% | [11] 77.6% | [12] 30.4% | [13] 84.6% | [14] 66% | [15] 73.8% | [16] 53.7% | [17] 17.7% | [18] 46.3% | [19] 88.4% | [20] 65.9%

CCOC(=N)c1ccc(C(=N)OCC)cc1
inactive: [1] 101% | [2] 100% | [3] 113% | [4] 84.2% | [5] 111% | [6] 93% | [7] 97.3% | [8] 99.7% | [9] 86.8% | [10] 103% | [11] 103% | [12] 98.7% | [13] 106% | [14] 96.3% | [15] 112% | [16] 98.4% | [17] 91.6% | [18] 98.1% | [19] 102% | [20] 104%

Cc1nc(Nc2ccc(Cl)cc2)c2cnn(-c3ccccc3)c2n1
inactive: [1] 97.3% | [2] 96.6% | [3] 104% | [4] 108% | [5] 103% | [6] 95.4% | [7] 105% | [8] 110% | [9] 103% | [10] 102% | [11] 107% | [12] 113% | [13] 90.3% | [14] 111% | [15] 93.6% | [16] 99.8% | [17] 97.1% | [18] 99.9% | [19] 101%

CC(C)(C)OC(=O)CC1(O)CCCCC1
inactive: [1] 101% | [2] 93.7% | [3] 111% | [4] 114% | [5] 103% | [6] 86.1% | [7] 102% | [8] 109% | [9] 101% | [10] 109% | [11] 112% | [12] 114% | [13] 117% | [14] 95.8% | [15] 108% | [16] 104% | [17] 100% | [18] 108% | [19] 109% | [20] 108%

OCCCc1ccccc1
inactive: [1] 107% | [2] 99% | [3] 76.2% | [4] 101% | [5] 112% | [6] 94.7% | [7] 110% | [8] 99.8% | [9] 110% | [10] 94.1% | [11] 118% | [12] 121% | [13] 75.8% | [14] 97.8% | [15] 105% | [16] 108% | [17] 107% | [18] 112% | [19] 102%

CCCCNC(=O)c1ccccc1C
inactive: [1] 90.4% | [2] 94.4% | [3] 89.4% | [4] 91.1% | [5] 105% | [6] 96.3% | [7] 93.2% | [8] 100% | [9] 92.9% | [10] 98.3% | [11] 104% | [12] 103% | [13] 87.4% | [14] 103% | [15] 94.8% | [16] 101% | [17] 94.6% | [18] 107% | [19] 100% | [20] 90.4%

O=C(O)C(Cc1ccc(OS(=O)(=O)Cc2ccccc2)cc1)NS(=O)(=O)Cc1ccccc1 (stereo unspecified)
inactive: [1] 105% and 112% | [2] 108% and 109% | [3] 119% and 127% | [4] 105% and 118% | [5] 106% and 119% | [6] 135% and 102% | [7] 96.6% | [8] 101% and 105% | [9] 98.9% and 114% | [10] 114% | [11] 101% and 108% | [12] 105% and 101% | [13] 95.8% and 136% | [14] 102% | [15] 118% and 126% | [16] 105% and 98% | [17] 106% and 102% | [18] 97.7% and 101% | [19] 100% and 101% | [20] 113% and 100%

COc1ccc(CCl)c(C)c1OC
inactive: [1] 96.2% | [2] 95.8% | [3] 95.8% | [4] 104% | [5] 103% | [6] 86.1% | [7] 99.8% | [8] 102% | [9] 106% | [10] 109% | [11] 104% | [13] 84.9% | [14] 98.5% | [15] 112% | [16] 97.1% | [17] 95.3% | [18] 99.4% | [19] 96% | [20] 110%
active: [12] 6.6%

COC(=O)c1nc(=S)[nH]c(C(=O)OC)c1C(=O)c1ccc(OC)cc1
inactive: [1] 97.4% | [2] 90.7% | [3] 104% | [4] 123% | [5] 114% | [6] 95.9% | [7] 101% | [8] 118% | [9] 113% | [10] 117% | [11] 117% | [12] 106% | [13] 97.5% | [14] 100% | [15] 108% | [16] 112% | [17] 99.6% | [18] 99.3% | [19] 109% | [20] 108%

COC(=O)c1nc(N)nc(C(=O)OC)c1C(=O)c1cccc2ccccc12
inactive: [1] 101% | [2] 97.1% | [3] 109% | [4] 105% | [5] 139% | [6] 85.5% | [7] 101% | [8] 107% | [9] 110% | [10] 144% | [11] 121% | [12] 111% | [13] 103% | [14] 105% | [15] 105% | [16] 116% | [17] 98.7% | [18] 95.4% | [19] 118% | [20] 108%

Cc1cc(=NO)cc(C)n1O
inactive: [1] 109% | [2] 114% | [3] 94.3% | [4] 100% | [5] 107% | [6] 111% | [7] 120% | [8] 113% | [9] 107% | [10] 113% | [11] 101% | [12] 96.8% | [13] 112% | [14] 118% | [15] 123% | [16] 99.2% | [17] 94.4% | [18] 104% | [19] 112% | [20] 108%

CCN(C)c1ccccc1
inactive: [1] 102% | [2] 95.7% | [3] 111% | [4] 108% | [5] 108% | [6] 101% | [7] 99.5% | [8] 105% | [9] 97% | [10] 95.7% | [11] 108% | [12] 110% | [13] 96% | [14] 98.8% | [15] 106% | [16] 99.1% | [17] 91% | [18] 97.7% | [19] 103%

CC(C)(C)C1CCC(=NO)CC1 (stereo unspecified)
inactive: [1] 95.5% | [2] 99.9% | [3] 106% | [4] 95.9% | [5] 99.6% | [6] 71.4% | [7] 92.5% | [8] 91.6% | [9] 94.5% | [10] 117% | [11] 112% | [12] 128% | [13] 103% | [14] 104% | [15] 90.6% | [16] 109% | [17] 98.3% | [18] 96.2% | [19] 76.4%
